Measured values: PubChem BioAssay (NCATS)
Inconclusive results are not listed. Activity calls are given as the source filed them. Calls follow the shape of the dose curve; as a rule, active = well fitted inhibition curve with a large enough effect; inconclusive = small, poorly fitted or top-dose-only effect; inactive = no such curve, though single readings can be large or run the other way.

Assay: BET inhibitor-based combinations targeting novel dependencies in MECOM-rearranged (r) AML: MV-4-11 cell line (AID 2202233); also: nearly all actives have a fitted effect of over 45% in size;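 as to viability, % of control: plate controls were DMSO for no effect and blank wells for full effect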
Conditions: MV-4-11 AML viability, CellTiter-Glo luminescence, 48 h; series mostly up to 46 µM; viability, % of control: at the top concentration
Outline: (§1)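 Luminescent ATP readout (CellTiter-Glo, 15 min at room temperature) after 48 hr drug exposure gave viability. Dose-response curves, normalized to DMSO and empty-well controls, were summarized as area under the curve and its mean-centred Z-score.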
Potency is read from the fitted curve at half-maximal effect.

| Structure (SMILES) | viability, % of control | Potency |
| --- | --- | --- |
| COc1ccc(C(=O)CC2(O)C(=O)Nc3c(Cl)ccc(Cl)c32)cc1 (centres undefined) | 2.33% (inactive) | – |
| Cn1ncc(Cl)c1-c1cc(C(=O)N[C@H](CN)Cc2ccc(F)c(F)c2)sc1Cl | – | 16600 nM (active) |
| Cc1c(NC(=O)OC[C@@H]2COCCN2)cn2ncnc(Nc3ccc4c(cnn4Cc4cccc(F)c4)c3)c12 | – | 18600 nM (active) |
| C=C(c1ccc(C(=O)O)cc1)c1cc2c(cc1C)C(C)(C)CCC2(C)C | – | 148 nM (active) |
| C[C@H]1O[C@@H](O[C@H]2[C@@H](O)C[C@H](O[C@H]3[C@@H](O)C[C@H](O[C@H]4CC[C@@]5(C)[C@H](CC[C@@H]6[C@@H]5C[C@@H](O)[C@]5(C)[C@@H](C7=CC(=O)OC7)CC[C@]65O)C4)O[C@@H]3C)O[C@@H]2C)C[C@H](O)[C@@H]1O | – | 105 nM (active) |
| Cc1[nH]c2ccccc2c1CCNCc1ccc(/C=C/C(=O)NO)cc1 | – | 52.5 nM (active) |

Assay: BET inhibitor-based combinations targeting novel dependencies in MECOM-rearranged (r) AML: HNT-34 cell line (AID 2202234); also: nearly all actives have a fitted effect of over 35% in size;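 as to viability (% of control): plate controls were vehicle wells for no effect and cell-free wells for full effect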
Conditions: HNT-34 AML viability, CellTiter-Glo luminescence, 48 h; series mostly up to 46 µM; viability (% of control): at the top concentration
Outline: as §1

| Structure (SMILES) | Potency | viability (% of control) |
| --- | --- | --- |
| CCOC(=O)[C@@H](N)Cc1ccc(-c2cc(O[C@H](c3ccc(Cl)cc3-n3ccc(C)n3)C(F)(F)F)nc(N)n2)cc1 | 23500 nM (active) | – |
| O=C(Nc1cn[nH]c1-c1nc2ccc(CN3CCOCC3)cc2[nH]1)NC1CC1 | 332 nM (active) | – |
| c1ccc(Cn2c(-c3ccc(OCC(C4CCNCC4)n4c(-c5ccccc5)nc5ccccc54)cc3)nc3ccccc32)cc1 (centres undefined) | 18600 nM (active) | – |
| Cn1ncc(Cl)c1-c1cc(C(=O)NC(CN)Cc2ccc(F)c(F)c2)oc1Cl (centres undefined) | 18600 nM (active) | – |
| Cc1cnc(Nc2ccc(CN3CCOCC3)cc2)nc1Nc1cccc(S(=O)(=O)NC(C)(C)C)c1 | 1180 nM (active) | – |
| OCCNC1CCCc2c1[nH]c1ccc(-c3ccccc3)cc21 (centres undefined) | 14800 nM (active) | – |
| CCC(=O)NS(=O)(=O)c1ccc(-c2c(-c3ccccc3)noc2C)cc1 | – | 111% (inactive) |
| O=C(c1ccc(F)c(F)c1Nc1ccc(I)cc1F)N1CC(O)([C@@H]2CCCCN2)C1 | 742 nM (active) | – |
| CNCc1ccc(C)c(NC(=O)c2ccc(Nc3nc(-c4ccccc4)c4ccccc4n3)cc2)c1 | 20900 nM (active) | – |
| Cn1ncc(Cl)c1-c1cc(C(=O)N[C@H](CN)Cc2ccc(F)c(F)c2)sc1Cl | 16600 nM (active) | – |
| C[C@H]1O[C@@H](O[C@H]2[C@@H](O)C[C@H](O[C@H]3[C@@H](O)C[C@H](O[C@H]4CC[C@@]5(C)[C@H](CC[C@@H]6[C@@H]5C[C@@H](O)[C@]5(C)[C@@H](C7=CC(=O)OC7)CC[C@]65O)C4)O[C@@H]3C)O[C@@H]2C)C[C@H](O)[C@@H]1O | 105 nM (active) | – |
| Cc1[nH]c2ccccc2c1CCNCc1ccc(/C=C/C(=O)NO)cc1 | 93.4 nM (active) | – |
| COC(C)(C)CCn1nc(Nc2c(C)cccc2C)c2cnc(Nc3ccc(OCCN4CCCC4)c(F)c3)nc21 | 66.1 nM (active) | – |
